Bioassay records: PubChem BioAssay, several laboratories
Sampled rows, rich in hits. Any-hit rate of the full collection: about 4.3%.
ADAM17 inh – inhibitors of human ADAM17. P78536. recombinant ADAM17, EDANS/DABCYL FRET peptide cleavage. inhibition, % at 6.95 µM. actives 0.83% (n = 370,000). AID 720648;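 active = inhibition above the mean of compounds lying between control limits plus 3 SD, set per campaign, cut at about 8.5% in these data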;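 note: 0% = DMSO-only wells as the low control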
Target sequence (P78536 215-824 limits assumed): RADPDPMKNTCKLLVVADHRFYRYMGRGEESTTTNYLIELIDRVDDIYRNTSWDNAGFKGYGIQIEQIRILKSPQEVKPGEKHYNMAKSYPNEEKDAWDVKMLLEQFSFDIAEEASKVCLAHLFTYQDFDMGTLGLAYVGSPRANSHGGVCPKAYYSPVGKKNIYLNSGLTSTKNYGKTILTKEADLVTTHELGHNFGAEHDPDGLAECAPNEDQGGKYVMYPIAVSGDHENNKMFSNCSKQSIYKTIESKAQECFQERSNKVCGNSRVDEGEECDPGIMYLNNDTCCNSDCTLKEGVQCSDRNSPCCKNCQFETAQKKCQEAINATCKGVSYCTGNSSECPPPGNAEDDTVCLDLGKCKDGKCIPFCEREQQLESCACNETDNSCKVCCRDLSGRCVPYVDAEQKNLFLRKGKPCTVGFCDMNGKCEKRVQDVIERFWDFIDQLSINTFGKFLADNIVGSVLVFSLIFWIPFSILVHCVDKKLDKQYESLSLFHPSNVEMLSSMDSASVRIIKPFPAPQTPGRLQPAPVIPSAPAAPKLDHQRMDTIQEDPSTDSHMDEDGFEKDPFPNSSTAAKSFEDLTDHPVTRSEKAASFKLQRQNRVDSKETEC
HGIII-sPLA2 inh – Inhibits HGIII-sPLA2 liposome hydrolysis, primary screen | Q9NZ20 | actives 0.56% (n = 370,000) | inhibition, % at 12.2 µM | QFRET BODIPY PC-A2 liposome hydrolysis, fluorescence;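 active = inhibition above mean plus 3 SD of compounds lying within the high and low control bounds, cut at about 19% in these data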;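 note: 0% = median of test compound wells and 100% = no enzyme DMSO wells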
ADAM10 inh – ADAM10 inhibition, QFRET primary screen. recombinant ADAM10, EDANS/DABCYL FRET peptide cleavage, 3 h. inhibition, % at 7 µM. actives 0.62% (n = 370,000);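 active = inhibition above a per-campaign cutoff equal to the mean of compounds falling between control-based bounds plus 3 SD, cut at about 20% in these data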;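 note: 0% = DMSO wells while the 100% control is not disclosed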
FAS-TE inh – blocks the thioesterase domain of human fatty acid synthase; P49327; recombinant FAS-TE, OMFH fluorogenic substrate, fluorescence endpoint; inhibition, % at 15 µM; actives 0.67% (n = 360,000); AID 602261;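 active = compounds whose normalised, plate-corrected inhibition of enzyme fluorescence in the single-dose primary screen is 50% or more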;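 note: 0% = DMSO with enzyme and 100% = substrate without enzyme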
NR3A LBD binder – NR3A (human) ligand-binding domain modulation. NR3A LBD differential scanning fluorimetry, Tm shift; 0% = protein alone, 100% = glycine-bound protein. Tm shift relative to glycine control, % at 25 µM. actives 2.5% (n = 340,000). AID 1259313;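 active = melting temperature shift of at least 10% of the positive control shift, at one fixed dose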
Starred values were filed as active, the others as inactive.

`CN1CCN(CCC(=O)Nc2ccc(F)c(F)c2)CC1` gave ADAM17 inh -3, HGIII-sPLA2 inh 2, ADAM10 inh 0, FAS-TE inh -12 and NR3A LBD binder 0.
O=C(Nc1ccc(F)cc1)OCCN1C(=O)CCC12CCC(c1ccc(Cl)cc1)CC2 (configuration not stated) was read as ADAM17 inh 1, HGIII-sPLA2 inh 5 and ADAM10 inh 1.
`O=C(NCCc1ccc(F)cc1)c1ccc2c(c1)ncn2C1CCCCC1` gave ADAM17 inh 2, HGIII-sPLA2 inh -8 and ADAM10 inh 0.
Cc1cccc(NC(=O)CSc2nnc(NC(=O)C3CCC3)s2)c1 was read as ADAM17 inh 1, HGIII-sPLA2 inh -5, ADAM10 inh -1, FAS-TE inh 0 and NR3A LBD binder 18*.
Screening CCCCOc1ccc(OCCCC)c2c1NC1(N2)C(=O)N(C(C)=O)c2ccccc21 returned ADAM17 inh -4, HGIII-sPLA2 inh -1, ADAM10 inh 1, FAS-TE inh 4 and NR3A LBD binder 13*.
Screening CC(C)(C)N1Cc2nnn(Cc3ccccc3)c2-c2ccccc2S1(=O)=O returned ADAM17 inh -1, HGIII-sPLA2 inh 8 and ADAM10 inh 1.
`COc1ccc(Cc2nc3c4c(ncn3n2)Oc2c(ccc3ccccc23)C4c2ccc(OC)c(OC)c2)cc1` (configuration not stated) gave ADAM17 inh 1, HGIII-sPLA2 inh 2, ADAM10 inh 4, FAS-TE inh 20 and NR3A LBD binder 1.
Screening O=C(NCCc1c[nH]c2ccccc12)c1ccc2c(c1)ncn2C1CCCCC1 returned ADAM17 inh 3, HGIII-sPLA2 inh -54 and ADAM10 inh -1.
Screening Cc1nc(Nc2ccc(Cl)c(Cl)c2)sc1C(=O)Nc1ccccc1 returned ADAM17 inh 4, HGIII-sPLA2 inh -14, ADAM10 inh -1, FAS-TE inh 33 and NR3A LBD binder 32*.
`COc1cc2c(cc1OC)C1(CCCC1)C(N)=C2C#N` gave ADAM17 inh 3, HGIII-sPLA2 inh -5, ADAM10 inh 3, FAS-TE inh 2 and NR3A LBD binder 11*.
Screening CCCC#Cc1ccc(CC[C@H]2O[C@H]3CC[C@@H](CO)O[C@H]3C[C@H]2NC(=O)CN2CCOCC2)cc1 returned ADAM17 inh 3, HGIII-sPLA2 inh -4 and ADAM10 inh -3.
Screening COC(=O)C1CN(Cc2ccc(Cl)cc2)CCS(=O)(=O)N1Cc1cn(Cc2ccc(C)cc2)nn1 (configuration not stated) returned ADAM17 inh 4, HGIII-sPLA2 inh -15 and ADAM10 inh 10.
COc1ccc(NC(=O)c2ccc(CN(c3cc(Cl)ccc3C)S(=O)(=O)c3ccccc3)cc2)cc1OC was read as ADAM17 inh 2, HGIII-sPLA2 inh -1, ADAM10 inh 4, FAS-TE inh 62* and NR3A LBD binder 2.
For COc1ccc(-c2cc(-c3ccccc3)nc(SCC(=O)Nc3ncc(C)s3)c2C#N)cc1 the results were ADAM17 inh -5, HGIII-sPLA2 inh -7, ADAM10 inh -21, FAS-TE inh 38 and NR3A LBD binder 20*.
`CCC(C)C(Nc1ccc(C(=O)OC)cc1[N+](=O)[O-])C(=O)OC` (configuration not stated) gave ADAM17 inh 1, HGIII-sPLA2 inh 19, ADAM10 inh -1, FAS-TE inh 10 and NR3A LBD binder 12*.
CC(C)[C@H](NC(=O)OC(C)(C)C)C(=O)N1CCC(Oc2cccnc2)CC1 was read as ADAM17 inh -1, HGIII-sPLA2 inh 3 and ADAM10 inh 5.
Screening CS(=O)(=O)c1cccc(C(=O)Nc2ccc(-c3nc4ccccc4[nH]3)cc2)c1 returned ADAM17 inh -98, HGIII-sPLA2 inh -5, ADAM10 inh -205, FAS-TE inh -2 and NR3A LBD binder 32*.
Screening CCN(C(=O)COC(=O)CCS(=O)(=O)c1ccccc1)c1c(N)n(Cc2ccccc2)c(=O)[nH]c1=O returned ADAM17 inh -5, HGIII-sPLA2 inh 16, ADAM10 inh -15, FAS-TE inh -7 and NR3A LBD binder 17*.
`Cc1ccc(S(=O)(=O)N/N=C/c2cc([N+](=O)[O-])ccc2O)cc1[N+](=O)[O-]` gave ADAM17 inh -5, HGIII-sPLA2 inh -1, ADAM10 inh -4, FAS-TE inh 48 and NR3A LBD binder 21*.
`COc1ccc(CSc2nnc(SCc3ccccc3)s2)cc1` gave ADAM17 inh 2, HGIII-sPLA2 inh -1 and ADAM10 inh 1.
For COc1ccc(/C=N/NC(=S)N[C@H]2CC3CCC2C3)cc1 (some centres not stated) the results were ADAM17 inh 2, HGIII-sPLA2 inh 6, ADAM10 inh 6, FAS-TE inh 4 and NR3A LBD binder 26*.
